Laboratory results from the supplement of paper PMC3334620.
Over roughly 33,000 sequences, “E-score (-0.5 to 0.5)” has its median near -0.021; the highest 2% begin near 0.32. Many of the other results were omitted from the sample, so the highest values are more common in it than they were.

molecular target: T1, Zap1 (UniProt P47043); assay: PBM E-score (8-mer binding enrichment) (E-score (-0.5 to 0.5)); higher = stronger / more preferred TF binding; conditions: protein concentration: 200 nM; construct: GST-full length
T1 sequence: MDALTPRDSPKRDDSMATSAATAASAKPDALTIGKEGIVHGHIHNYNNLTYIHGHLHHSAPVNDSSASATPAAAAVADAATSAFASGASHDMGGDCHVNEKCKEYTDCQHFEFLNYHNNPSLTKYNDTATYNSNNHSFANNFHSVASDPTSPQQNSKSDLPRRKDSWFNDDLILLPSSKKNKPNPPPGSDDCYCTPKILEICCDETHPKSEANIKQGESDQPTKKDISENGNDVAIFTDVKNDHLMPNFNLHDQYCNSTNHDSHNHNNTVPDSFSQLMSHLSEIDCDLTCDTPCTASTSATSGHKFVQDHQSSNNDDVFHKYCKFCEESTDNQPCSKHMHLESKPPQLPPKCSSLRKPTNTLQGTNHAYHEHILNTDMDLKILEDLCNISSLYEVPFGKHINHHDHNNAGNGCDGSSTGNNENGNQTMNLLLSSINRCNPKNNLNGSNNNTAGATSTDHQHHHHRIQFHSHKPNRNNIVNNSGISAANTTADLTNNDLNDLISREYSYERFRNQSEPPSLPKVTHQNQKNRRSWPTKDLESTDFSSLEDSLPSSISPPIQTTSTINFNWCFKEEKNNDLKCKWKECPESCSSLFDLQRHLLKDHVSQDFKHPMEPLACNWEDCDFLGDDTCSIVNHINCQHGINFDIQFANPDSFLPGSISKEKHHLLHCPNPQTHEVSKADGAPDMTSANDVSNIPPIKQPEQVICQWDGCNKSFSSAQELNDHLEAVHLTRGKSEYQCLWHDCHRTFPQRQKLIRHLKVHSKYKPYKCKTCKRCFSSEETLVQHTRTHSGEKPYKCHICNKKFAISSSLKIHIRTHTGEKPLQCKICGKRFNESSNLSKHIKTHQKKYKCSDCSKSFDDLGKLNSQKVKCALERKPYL
Procedure: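 Universal 'all 10-mer' protein binding microarrays (Agilent AMADID 015681) probed with GST-tagged S. cerevisiae TFs (full-length or DBD) made by in vitro transcription/translation (PURExpress), about 100-200 nM. Bound TF was detected with fluorescent anti-GST. Each ungapped 8-mer (which stands for itself and its reverse complement) is scored by the PBM enrichment score (E-score), a modified Wilcoxon-Mann-Whitney statistic from -0.5 to +0.5, computed with the Universal PBM Analysis Suite. Scale: above 0.35 generally sequence-specific binding.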

| Sequence | PBM E-score |
| --- | --- |
| AAAGTAGT | 0.0501 |
| ACCCTGCC | 0.186 |
| AAAACCAA | 0.209 |
| AAATGGGT | 0.265 |
| GCCCCTTA | -0.0926 |
| ACCCTTCG | 0.373 |
| AGTTATTA | 0.106 |
| GCGTTGAC | -0.0667 |
| GGGTGACA | 0.252 |
| AAGGGTAC | 0.426 |
| AGTGCACG | -0.151 |
| ACCGTAAC | 0.331 |
| AAACGCCG | -0.159 |
| ACTACCCG | 0.261 |
| CGGAGTAG | -0.149 |
| CGGTACTA | 0.0114 |
| CCGGTAAC | 0.316 |
| ACGGTCAT | 0.359 |
| AGACCCTA | 0.298 |
| AGACAACC | 0.31 |
| AAGGGTCG | 0.36 |
| TACCGCGA | 0.328 |
| ACAACCCG | 0.398 |
| AACTACCA | 0.179 |
| CACCCTAA | 0.369 |
| ATCTTTAA | 0.206 |

| Sequence | PBM E-score |
| --- | --- |
| GCTTTGAC | 0.0804 |
| ACGCAACC | 0.316 |
| TAGCAAAA | 0.0555 |
| AAAGGGGG | -0.385 |
| AAAATAAC | 0.21 |
| AAGGTAAG | 0.0248 |
| ATCAACAT | 0.00735 |
| AATAACCA | 0.445 |
| AGAAACTC | -0.0693 |
| AGAGAGAC | -0.00859 |
| CGCCCAGC | -0.209 |
| CGTAACGA | -0.081 |
| AAGGGTTC | 0.339 |
| AATGGTTA | 0.413 |
| AACCCTCA | 0.383 |
| CCGTGACG | -0.0247 |
| CCTAGGCC | -0.0276 |
| AAGGTTTA | 0.226 |
| AGGTACGA | -0.0106 |
| CCGTGACC | 0.376 |
| CGTGGTTA | 0.348 |
| GCAACCAC | 0.269 |
| GGTTAAAC | 0.356 |
| ATGACCGA | 0.0244 |
| AGGGGTCG | 0.0682 |
| GCATAACA | 0.0518 |

| Sequence | PBM E-score |
| --- | --- |
| CAGTATAA | 0.197 |
| AGGTTGCA | 0.299 |
| TACCTTAA | 0.296 |
| ATGGGTCG | 0.0454 |
| GGAGCGAC | -0.122 |
| ACCTATAC | 0.249 |
| TATCGATA | 0.285 |
| AGTTACCA | 0.263 |
| AACTTGAG | -0.143 |
| CACCACTA | 0.22 |
| AAGTTATC | 0.0532 |
| ACCCTTTG | 0.345 |
| CGGCGTTA | 0.0618 |
| ATCATCGC | -0.0946 |
| ACCCTATG | 0.368 |
| CCGGGTTC | 0.247 |
| AAACCCCT | 0.188 |
| CGCTAGCC | -0.373 |
| GCGAACCC | 0.00303 |
| CGCGGTTA | 0.452 |
| GGCCTCGA | 0.00761 |
| ACTAGATA | 0.115 |
| CTGGTGAA | -0.0889 |
| TCCCCTAA | 0.0699 |
| AACCTATA | 0.374 |
| GTAATGCA | -0.157 |

| Sequence | PBM E-score |
| --- | --- |
| CTTGTGAC | 0.0651 |
| ACCCCCAT | 0.0539 |
| AGAGTTAA | -0.086 |
| AGCCTAAG | -0.216 |
| TGGGTTAA | 0.359 |
| CTTATAAC | 0.302 |
| AAAGGGCT | 0.00434 |
| CAAGGTAG | 0.303 |
| GCCACACA | -0.0586 |
| AATACCCA | 0.158 |
| GTAAAAGA | 0.0206 |
| CGTTAACC | 0.294 |
| CCCCACCA | 0.119 |
| AACAACCA | 0.319 |
| CACGCTAG | -0.21 |
| CAACCAAA | 0.213 |
| ATAACCCA | 0.472 |
| ACAATACC | 0.252 |
| ACACTCGT | -0.0522 |
| ACCCTGAT | 0.344 |
| TACGAATA | 0.197 |
| CGATAACC | 0.46 |
| AGTGACCA | 0.247 |
| CTACCCTC | 0.35 |
| CAGGTAAC | 0.254 |
| GCCCTTCA | 0.0388 |

| Sequence | PBM E-score |
| --- | --- |
| AACTAACT | 0.00107 |
| CCCCTAAA | 0.0485 |
| AGTTAACA | 0.117 |
| GGCAAATA | -0.0519 |
| ATGGTAAA | 0.0888 |
| AGTAAAGG | 0.132 |
| AGGTCAAG | 0.277 |
| CTCCTAAA | -0.147 |
| AGGGTAGG | 0.32 |
| GCAGCACA | -0.0816 |
| AAACCTTG | 0.0789 |
| ACCCTCCC | 0.339 |
| ACCCCAAG | 0.311 |
| ATAACCTG | 0.412 |
| AGAAGGTA | 0.286 |
| GGCGGTCA | 0.12 |
| CGCTGATA | -0.172 |
| CGTTATTA | 0.114 |
| GTCAGAAC | 0.0394 |
| AGATATCT | 0.0317 |
| AAGACCCG | 0.0601 |
| AAGATAGC | -0.144 |
| CGTGAAGC | -0.326 |
| ATGGTCAC | 0.312 |
| GAAAAGAC | 0.0296 |
| ACGTAAGG | -0.112 |

| Sequence | PBM E-score |
| --- | --- |
| AAGTAACG | 0.052 |
| CTTAGAGA | -0.0526 |
| ACTAGCTG | -0.214 |
| GAACCGCA | 0.149 |
| ACAACCTA | 0.232 |
| ACCTTTCC | 0.107 |
| TCTCGCCA | -0.206 |
| GAAATAAC | 0.221 |
| ATTGGTTC | 0.141 |
| CATGACCA | 0.284 |
| TCTTCGAA | 0.00843 |
| ACAACCTC | 0.31 |
| GTACTGAA | 0.317 |
| CGTGGAGA | -0.239 |
| GTGCACGA | 0.0644 |
| AAGGTACT | 0.33 |
| GGAACCTA | 0.146 |
| AAGTACCC | 0.34 |
| ACGAGAGT | -0.197 |
| CCACAAGA | 0.0787 |
| GAGTAAGC | -0.221 |
| AACAACCC | 0.408 |
| AGATGGAT | -0.254 |
| CGTTATAA | 0.247 |
| GGTTGTTA | 0.355 |
| GATAACCC | 0.47 |

| Sequence | PBM E-score |
| --- | --- |
| ACCATAAG | 0.0852 |
| ACTGTTCT | -0.0178 |
| CTACCAAG | 0.0784 |
| AACCCTTA | 0.457 |
| CAATTCCG | -0.00437 |
| GAGTACAC | -0.0741 |
| AAAAGGTG | 0.173 |
| CCGTAACA | 0.0988 |
| ACCCTGCA | 0.394 |
| GGGGGTAA | -0.0883 |
| CTAACCCA | 0.326 |
| AACCCATT | 0.276 |
| CGATAACG | -0.174 |
| ACACCCTC | 0.312 |
| AAGGGTGG | 0.19 |
| GCCCTACC | 0.0168 |
| GCTGTTAC | -0.104 |
| GTACCCTA | 0.413 |
| AATGGTTG | 0.254 |
| ATGTTATG | 0.158 |
| ATAGTTGC | 0.135 |
